Bioassay records as filed in PubChem BioAssay.
TSHR agonist – TSH receptor (human) agonism; P16473; 73,000 tested, 0.48% active; HEK293-CNG-TSHR cells (CNG channel as cAMP sensor), membrane potential dye, cAMP; Potency, µM (highest dose often 57.1 µM), usual class: activators; AID 926; active = well fitted activation curve with a large enough effect in the main read-out, with a control signal flat, not every such curve was filed as active; inconclusive = small, poorly fitted or top-dose-only effect, or a change in a side signal; inactive = no such curve, though single readings can be large or run the other way; reference of the percent scale not stated here;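 note: the control signal comes from parental cells without the receptor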
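HEK 293 cells stably expressing TSHR and a cAMP-gated CNG channel; parental CNG-only cells as counterscreen. Cells preloaded 60 min with membrane potential dye plus 100 uM RO 20-1724, then compound 30 min; fluorescence read at 590 nm.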
Bst PK mod – modulators of Bacillus stearothermophilus pyruvate kinase | purified pyruvate kinase, luminescence ATP production; ribose 5-phosphate activator present at AC10 | 51,000 tested, 1.2% active | Potency, µM; in the data active = potency below about 11 µM; inconclusive = mostly about 12 µM to 25 µM;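 the screen sought inhibitors and activators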
FLuc inh – blocks Photinus pyralis firefly luciferase activity; purified firefly luciferase, luminescence, 8 min; P08659; AID 411; Potency, µM (series often up to 57.1 µM), hits mostly inhibitors; 72,000 tested, 2.2% active; note: nearly all actives have a fitted effect of over 40% in size
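Firefly luciferase (PKLight detection mix) with 10 uM ATP in pH 7.2 imidazole buffer (KCl, MgCl2, Tween 20, BSA). Compounds tested across a concentration series (qHTS). Luminescence read after 8 min at ambient temperature.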
HEK293 cAMP cs – raises cAMP in parental HEK293 cells, TSHR agonist counter-screen; 73,000 tested, 2.5% active; Potency, µM (titrated, usually from 57.1 µM), hits mostly activators; parental HEK293 CNG cAMP sensor, membrane potential fluorescence; note: nearly all actives have a fitted effect of over 55% in size
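Parental HEK 293 cells stably expressing a modified CNG channel (no TSHR) report cAMP rise as membrane depolarization. Membrane potential dye with 100 uM RO 20-1724 was loaded for 60 min at room temperature, then compound added for 30 min; fluorescence read at 590 nm.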
Tau fil binding – tau filament binding. AID 596. recombinant tau filaments, thioflavin S fluorescence, 15 h; filaments grown with octadecylsulfate alongside compound. P10636. Potency, µM (series often up to 57.1 µM). 71,000 tested, 2% active;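 note: actives lower thioflavin S fluorescence by blocking filaments or displacing dye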
Target sequence (P10636 whole entry, looked up): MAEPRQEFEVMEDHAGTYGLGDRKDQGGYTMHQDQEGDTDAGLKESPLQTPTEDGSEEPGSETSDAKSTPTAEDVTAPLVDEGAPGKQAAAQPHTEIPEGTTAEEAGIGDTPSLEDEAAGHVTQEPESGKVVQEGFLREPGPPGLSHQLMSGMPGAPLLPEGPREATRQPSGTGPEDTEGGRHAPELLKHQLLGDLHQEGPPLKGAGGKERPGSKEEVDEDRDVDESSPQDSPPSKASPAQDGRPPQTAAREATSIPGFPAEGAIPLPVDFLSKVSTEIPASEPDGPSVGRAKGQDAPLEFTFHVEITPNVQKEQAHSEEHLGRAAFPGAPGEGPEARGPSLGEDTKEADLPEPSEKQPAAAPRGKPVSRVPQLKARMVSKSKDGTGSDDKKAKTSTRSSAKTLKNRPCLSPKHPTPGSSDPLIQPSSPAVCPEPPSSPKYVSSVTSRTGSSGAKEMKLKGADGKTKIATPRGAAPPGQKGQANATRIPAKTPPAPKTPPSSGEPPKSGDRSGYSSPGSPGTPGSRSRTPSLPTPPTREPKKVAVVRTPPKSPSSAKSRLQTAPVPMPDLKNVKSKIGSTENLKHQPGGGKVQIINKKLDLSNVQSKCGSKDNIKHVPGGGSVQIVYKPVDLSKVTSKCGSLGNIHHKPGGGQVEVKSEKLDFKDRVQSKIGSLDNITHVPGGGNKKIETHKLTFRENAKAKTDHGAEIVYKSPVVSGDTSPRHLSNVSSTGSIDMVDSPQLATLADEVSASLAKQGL
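Thioflavine S fluorescence (ex 450, em 510 nm) reports filaments formed from 1 uM human tau plus 30 uM ODS over 15 h at 37 C (10 mM HEPES pH 7.4, 100 mM NaCl, 5 mM DTT); compounds displacing dye or blocking filaments lower signal.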
15-hLO inh – blocks human 15-lipoxygenase activity. P16050. purified 15hLO-1, xylenol orange hydroperoxide absorbance. Potency, µM (highest dose often 57.1 µM), usual class: inhibitors. 74,000 tested, 1.4% active; note: nearly all actives have a fitted effect of over 55% in size
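Purified human 15hLO-1 (40 nM) in 25 mM Hepes pH 7.5, 0.01% Triton X-100, preincubated 15 min RT with compound, then 50 uM arachidonic acid for 6 min. Hydroperoxide read by ferrous/xylenol orange, 30 min; 573/405 nm absorbance ratio gave progress.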
A number is an active result; – = inactive; ? = inconclusive; · = not tested or not shown; [ ] = remark or other dose. Sampled rows, rich in hits. Any-hit rate of the full collection: about 7.8%. Unless noted, calls come from the whole dose curve; as a rule, active = well fitted curve in the direction sought with a large enough effect; inconclusive = small, poorly fitted or top-dose-only effect, or another doubt; inactive = no such curve, though single readings can be large; an effect the other way counts as inactive or inconclusive.

SMILES	TSHR agonist	Bst PK mod	FLuc inh	HEK293 cAMP cs	Tau fil binding	15-hLO inh
CCCCc1ccc(CC(=O)O)cc1	–	–	–	–	–	–
Cc1ccc(C(=O)CSC2=C(C#N)C(c3ccco3)C3=C(CC(C)(C)CC3=O)N2)cc1 (stereo not drawn)	–	–	–	–	–	–
Cn1c(=O)c(-c2cc(F)cc(F)c2)nc2cnc(N3CCOCC3)nc21	–	·	–[11.4 µM]	–	–	–
Cc1ccc(-c2cc3nc4c(c(=O)n3[nH]2)CCCC4)cc1	–	·	4µM	–	–	–
Cc1ccc(N2CCN(S(=O)(=O)c3ccc(F)c(C)c3)CC2)c(C)c1	–	10.7	–	–	–	–
COc1ccc(OC)c(C(=O)COC(=O)c2ccccc2O)c1	?	–	–	25µM	–	–
CC(=O)N(C(C)=O)c1ncc2c([nH]c3ccccc32)c1C#N	?	·	–	25.1µM	–	–
O=C(O)CCN1C(=O)C(=C2CCCCCC2)SC1=S	–	–	–	–	–	–
O=C1C[C@@H](O)[C@@H](O)[C@H]2[C@@H]3C(=O)N(C[C@@H]4CCCO4)C(=O)[C@@H]3CC[C@H]12	–[11.4 µM]	·	–[11.4 µM]	–[11.4 µM]	·	–[11.4 µM]
Fc1ccc(-c2nn3c(C4COc5ccccc5O4)nnc3s2)cc1 (stereo not drawn)	?	–	–	?	–	–
OC[C@@H]1O[C@@H](N2CCN([C@@H]3O[C@@H](CO)[C@@H](O)[C@H](O)[C@H]3O)CC2)[C@@H](O)[C@H](O)[C@H]1O	–[11.4 µM]	·	–[11.4 µM]	–[11.4 µM]	–[11.4 µM]	–[11.4 µM]
COc1cc(NC(=O)c2ccc3c(c2)OCO3)ccc1NC(=O)C(C)C	–	7.1	?	–	–	–
C#CC1CN(Cc2ccccc2)CC(C#C)N1C (stereo not drawn)	·	–	–	·	·	·
[N-]=[N+]=NCC1OC(n2cnc3c(=O)[nH]c(N)nc32)C(O)C1O (stereo not drawn)	·	·	·	·	·	–
COc1ccc(C(=O)Nn2c(C3CCC3)nc3ccccc3c2=O)c(OC)c1	–	–	–	–	–	–
CC(C)(C)c1onc(OCP(=O)(O)O)c1C[C@@H](N)C(=O)O	–	·	–	–	–	–
CCCCn1c(SCC(=O)Nc2nnc(C(C)C)s2)nc2c1c(=O)n(C)c(=O)n2C	?	–	–	1.6µM	–	–
CCCn1c(C)nc2c(NCCCCN(C)C)nc(C)nc21	–	·	·	–	–	–
CO[C@@H]1COC(=O)C/C=C\[C@H](C)COC(=O)[C@H](C)NC(=O)C/C=C\[C@H]1C	–[11.4 µM]	·	–[11.4 µM]	–[11.4 µM]	·	–[11.4 µM]
COc1ccc([C@@H]2[C@H]3CN(C(C)=O)CC=C3C(C#N)=C(N)C2(C#N)C#N)c2ccccc12	–	–	–	–	–	13µM
N#C/C(=C\c1ccc(O)c(O)c1)C(=O)c1ccc(O)c(O)c1	–	·	–	–	–	4µM
c1ccc(-c2ccc(-c3ccccn3)nn2)nc1	–	–	13µM	–	–	–
CC(C)C(C(=O)NCc1ccco1)N(C(=O)CNS(=O)(=O)c1ccccc1)C1CCCC1 (stereo not drawn)	?	–	–	?	–	–
Cn1c(/C=N/n2cnnc2)nc2ccccc21	–[11.4 µM]	·	–	–[11.4 µM]	–[11.4 µM]	–[11.4 µM]
Nc1nc(Cl)nc2c1ncn2[C@@H]1O[C@@H](COP(=O)(O)OP(=O)(O)OP(=O)(O)O)[C@@H](O)[C@H]1O	·	·	–	–	–	–
SMILES	TSHR agonist	Bst PK mod	FLuc inh	HEK293 cAMP cs	Tau fil binding	15-hLO inh
COc1ccccc1CNc1cc(-c2ccoc2)ncn1	·	·	–[2.29 µM]	–	–	–
Cc1ccc(N2C(=O)C3C(C2=O)C2C=CC3C23CC3)cc1 (stereo not drawn)	–	·	12.6µM	–	–	–
CC(=O)Nc1c(Cl)n(C(C)=O)c2ccccc12	·	·	–	–	20µM	–
Cc1ccc(C(=O)CSC2=NC(N)=C(C#N)C3(CCCCC3)C2C(N)=O)cc1 (stereo not drawn)	–[11.4 µM]	·	–	–[11.4 µM]	3.16µM	?
COc1ccc(C(=O)Nn2c(SCC(=O)NCc3ccco3)nc3ccccc3c2=O)cc1	?	–	–	20µM	–	?
O=C(Nc1ccc2nsnc2c1)c1ccc2c(c1)OCO2	–	·	3.2µM	–	–	–
COC(=O)[C@@]1(Cc2ccc(OC)cc2)[C@H]2c3cc(C(=O)N4CCCC4)n(CCF)c3C[C@H]2CN1C(=O)c1ccccc1	?	·	·	20µM	–	·
CN(C)CCn1c(C(=O)Nc2ccccc2)cc2ccccc21	?	–	–	2µM	–	–
